This is an account of results in PubChem BioAssay (Tox21).

A short description of experiment [1]: qHTS assay for small molecule agonists of the p53 signaling pathway (AID 651631; calls by dose curve; note: nearly all actives have a fitted effect of over 15% in size). The gist of the method: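 Beta-lactamase reporter activity under p53 response elements was quantified in HCT-116 cells by FRET fluorescence, following 16 h incubation with test compounds at 37 °C and 2 h substrate development at room temperature.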
Experiment [2] can be described thus: qHTS assay for small molecules that induce genotoxicity in human embryonic kidney cells expressing luciferase-tagged ATAD5 (AID 651632). Note: nearly all actives have a fitted effect of over 15% in size. The gist of the method: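 Test compounds were delivered by pin tool onto HEK293T reporter cells (2,000/well) expressing ATAD5 fused to luciferase. After 16 hr at 37C, 5% CO2, Amplite was added for 30 min at room temperature and luminescence was measured.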
On the technique in general: qHTS replaces the single test concentration by a dilution series.

Experiment [3] is described as follows: qHTS assay for small molecule agonists of the p53 signaling pathway - cell viability (AID 651633; calls by dose curve;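 note: p53RE-bla HCT reporter cells with a stable beta-lactamase p53 reporter; series mostly up to about 83 µM; nearly all actives have a fitted effect of over 30% in size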). Put shortly:
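p53RE-bla cells, seeded at 4,000 per well and rested 5 h at 37 C/5% CO2, received compounds in DMSO for 16 h at 37 C. CellTiter-Glo was then added, and luminescence was read after 30 min at room temperature to gauge cytotoxicity.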

Experiment [4] in a line: qHTS assay for small molecules that induce genotoxicity in human embryonic kidney cells expressing luciferase-tagged ATAD5 - cell viability (AID 651634; calls by dose curve; note: nearly all actives have a fitted effect of over 25% in size). The gist of the method:
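Quantitative high-throughput format. HEK293T cells expressing ATAD5 fused to luciferase were plated at 2,000 cells/well and treated 15.5 hr with compound versus DMSO. Viability was determined by fluorescent live-cell protease substrate, 30 min at 37C.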

A short description of experiment [5]: qHTS assay for small molecule disruptors of the mitochondrial membrane potential - cell viability (AID 720634; calls by dose curve;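 note: human HepG2 liver cancer cells; series mostly up to about 83 µM; nearly all actives have a fitted effect of over 20% in size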). The gist of the method:
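Same-well counter-screen: following the MMP dye addition, CellTiter-Glo was added to 1 hr compound-treated HepG2 cells and luminescence read after 30 min at room temperature.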

Experiment [6] in a line: qHTS assay to test for compound auto fluorescence at 590 nm (red) in HepG2 cells (AID 720674). Put shortly: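 Rose Bengal sodium served as the red fluorophore standard. HepG2 monolayers (overnight attachment, MEM with 10% FBS) were exposed to test compounds for 1 hr at 37 C and read at Ex 540/Em 590 nm.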
Experiment [7] in a line: qHTS assay to test for compound auto fluorescence at 535 nm (green) in HepG2 cells (AID 720675).
The nature of experiment [8]: qHTS assay to test for compound auto fluorescence at 460 nm (blue) in HEK293 cells (AID 720678). Put shortly: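 HEK293 cells (2,000 per well, medium with 10% dialyzed FBS) attached for 4-5 hr at 37C, then received compound and stood overnight at 37C, 5% CO2. Blue fluorescence was read at Ex/Em 405/460 nm and expressed relative to triamterene.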
Experiment [9] can be described thus: qHTS assay to test for compound auto fluorescence at 590 nm (red) in HEK293 cells (AID 720679). The gist of the method:
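HEK293 cells (2,000/well, medium with 10% dialyzed FBS) attached for 4-5 hr at 37C, received 23 nL compound and were incubated overnight at 37C, 5% CO2. Red fluorescence was then read at 540/590nm Ex/Em, referenced to Rose Bengal sodium.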

Experiment [10] in a line: qHTS assay to test for compound auto fluorescence at 535 nm (green) in HEK293 cells (AID 720680).
Experiment [11] can be described thus: qHTS assay to test for compound auto fluorescence at 460 nm (blue) in HEK293 cell free culture (AID 720681). The gist of the method: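 Test compounds were pinned into cell-free culture medium (DMEM with 10% FBS) and fluorescence was read directly at Ex/Em 405/460 nm. Signals were expressed as fluorescence equivalents of triamterene, with DMSO vehicle as control.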

A short description of experiment [12]: qHTS assay to test for compound auto fluorescence at 535 nm (green) in HEK293 cell free culture (AID 720682). The gist of the method:
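Each library compound, or DMSO control, is added by pintool to medium alone, comprising DMEM and 10% FBS. Emission at 535 nm following 485 nm excitation is quantified against fluorescein.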

Experiment [13] is described as follows: qHTS assay to test for compound auto fluorescence at 590 nm (red) in HEK293 cell free culture (AID 720683). The gist of the method: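 Tox21 10K library compounds were pinned into cell-free DMEM with 10% FBS and fluorescence was read at excitation 540 nm. Activity is expressed as Rose Bengal sodium equivalency.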
Experiment [14] is described as follows: qHTS assay to test for compound auto fluorescence at 590 nm (red) in HepG2 cell free culture (AID 720684). Put shortly: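 Readout: intrinsic compound fluorescence at 590 nm emission after 540 nm excitation, scaled to Rose Bengal sodium. Matrix was cell-free MEM with 10% FBS; DMSO vehicle wells served as control.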
Experiment [15] in a line: qHTS assay to test for compound auto fluorescence at 460 nm (blue) in HepG2 cell free culture (AID 720685). Put shortly:
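Cell-free plates of MEM plus 10% FBS received 23 nL compound or DMSO vehicle; blue-channel (405/460 nm) intensity scored against triamterene as reference fluorophore.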

Experiment [16] in a line: qHTS assay to test for compound auto fluorescence at 535 nm (green) in HepG2 cell free culture (AID 720686).
The nature of experiment [17]: qHTS assay to test for compound auto fluorescence at 460 nm (blue) in HepG2 cells (AID 720687). Put shortly:
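Cells (2,000/well in MEM with 10% FBS) attached overnight at 37 C, then were exposed to compound or DMSO for 1 hr at 37 C, 5% CO2. Fluorescence read at Ex/Em 405/460 nm, expressed as triamterene-equivalent signal.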

In experiment [18] the target is Glucocorticoid receptor (Homo sapiens) (UniProt P04150). The experiment can be described thus: qHTS assay to identify small molecule agonists of the glucocorticoid receptor (GR) signaling pathway (AID 720691; active = well fitted activation curve with a large enough effect in the signal ratio in the repeat runs, not every such curve was filed as active; inconclusive = weak or mixed curves, or effect the other way; inactive = no such curve, though single readings can be large or run the other way; the % refers to the signal ratio; note: potency is the fitted concentration of half-maximal effect). Put shortly:
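A HeLa cervical cancer line expressing GR and a glucocorticoid response element-driven beta-lactamase gene is treated with compounds for 18 h; LiveBLAzer B/G FRET substrate is then applied and fluorescence read.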

Experiment [19] is described as follows: qHTS assay for small molecule disruptors of the mitochondrial membrane potential (AID 720635). Put shortly:
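HepG2 cells (2,000/well) attached overnight at 37C, then took compound for 1 hr at 37C, 5% CO2. Mito-MPS dye was added for 30 min; fluorescence was read at 490/535 nm (monomers) and 540/590 nm (aggregates).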

The target of experiment [20] is Glucocorticoid receptor (Homo sapiens) (UniProt P04150). As to the kind of experiment: qHTS assay to identify small molecule antagonists of the glucocorticoid receptor (GR) signaling pathway (AID 720692; active = well fitted inhibition curve with a large enough effect in the signal ratio in the repeat runs, not every such curve was filed as active; inconclusive = weak or mixed curves, or effect the other way; inactive = no such curve, though single readings can be large or run the other way; the % refers to the signal ratio). Put shortly:
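GRE-bla HeLa line, dex-stimulated (5 nM final). Compound exposure 18 h, 37 C. Beta-lactamase FRET read after 2 h RT substrate.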

A number with no mark means an inactive call. Active and inactive are the calls of the source. Unless noted, calls come from the whole dose curve; as a rule, active = well fitted curve in the direction sought with a large enough effect in the repeat runs; inconclusive = weak or mixed curves; inactive = no such curve, though single readings can be large; an effect the other way counts as inactive or inconclusive.

Glucocorticoid receptor (Homo sapiens), sequence (P04150 whole entry, looked up): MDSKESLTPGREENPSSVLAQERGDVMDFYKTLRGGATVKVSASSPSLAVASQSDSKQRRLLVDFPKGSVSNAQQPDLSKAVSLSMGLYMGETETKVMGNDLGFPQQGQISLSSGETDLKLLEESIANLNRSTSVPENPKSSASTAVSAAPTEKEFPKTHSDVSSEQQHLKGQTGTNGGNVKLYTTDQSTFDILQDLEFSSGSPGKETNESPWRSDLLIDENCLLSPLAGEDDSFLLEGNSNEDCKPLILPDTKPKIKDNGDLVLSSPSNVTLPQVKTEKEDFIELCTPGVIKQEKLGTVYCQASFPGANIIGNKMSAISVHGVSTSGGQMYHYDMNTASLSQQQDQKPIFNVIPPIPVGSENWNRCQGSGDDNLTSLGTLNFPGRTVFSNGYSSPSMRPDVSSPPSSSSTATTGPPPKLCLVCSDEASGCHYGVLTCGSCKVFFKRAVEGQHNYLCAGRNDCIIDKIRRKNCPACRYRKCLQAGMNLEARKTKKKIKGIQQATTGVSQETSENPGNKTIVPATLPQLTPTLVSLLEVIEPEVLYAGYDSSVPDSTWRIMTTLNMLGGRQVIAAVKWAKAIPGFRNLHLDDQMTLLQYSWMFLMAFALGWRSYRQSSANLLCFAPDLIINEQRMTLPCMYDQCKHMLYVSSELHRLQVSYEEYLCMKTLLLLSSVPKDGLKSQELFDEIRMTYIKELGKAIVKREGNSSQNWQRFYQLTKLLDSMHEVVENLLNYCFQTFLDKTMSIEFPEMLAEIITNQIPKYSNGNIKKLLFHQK

On to `CCCCCCC1CCC(=O)O1` (centres undefined), for which the Potency result in experiment [1], in [2], in experiment [3] and in experiment [4] was “inactive” throughout. The compound was called inactive in experiment [5], in [6], in experiment [7], in [8], in experiment [9] and in experiment [10]. Besides, the call in experiment [11], in experiment [12], in [13], in experiment [14], in experiment [15] and in [16] was inactive.

Turning to `CCCCCC(=O)OCCc1ccccc1`, the Potency entry in experiment [1], in experiment [2], in experiment [3] and in [4] was “inactive” in each case. Besides, the compound was classed as inactive in experiment [5], in experiment [6], in experiment [7], in [8], in experiment [9] and in experiment [10]. Moreover, the compound was called inactive in experiment [11], in [12], in experiment [13], in experiment [14], in experiment [15] and in experiment [16].

Turning to `Cc1ccc(C(=O)c2ccccc2)cc1`, the Potency result in experiment [1], in experiment [2], in [3], in experiment [4] and in experiment [18] was “inactive” each time. The compound was called inactive in experiment [5], in experiment [6], in experiment [7], in experiment [8], in experiment [9] and in experiment [10]. The call in [11], in experiment [12], in [13], in [14], in experiment [15] and in experiment [16] was inactive. In addition, the call in experiment [17] was inactive.

For `O=S(=O)(O)c1cccc2ccccc12`, the Potency entry in [1], in experiment [2], in [3], in experiment [4], in [19] and in experiment [18] was “inactive” in each case. Also, the result in experiment [5], in experiment [6], in experiment [7], in experiment [10], in experiment [11] and in experiment [12] was inactive. The call in experiment [13], in [14], in experiment [15], in [16] and in experiment [17] was inactive.

With `CCN[C@@H]1C[C@H](N)[C@@H](OC2OC(CN)=CCC2N)[C@H](O)[C@H]1O[C@H]1OC[C@](C)(O)[C@H](NC)[C@H]1O` (some centres undefined), the Potency result in experiment [1], in experiment [2], in experiment [3], in experiment [4] and in experiment [19] was “inactive” each time. In addition, the outcome in experiment [5], in experiment [6], in [7], in experiment [9], in experiment [10] and in experiment [11] was inactive. The result in [12], in experiment [13], in experiment [14], in experiment [15], in [16] and in experiment [17] was inactive.

Regarding `C[C@@H]1C[C@H]2[C@@H]3C[C@H](F)C4=CC(=O)C(Cl)=C[C@]4(C)[C@@]3(F)[C@@H](O)C[C@]2(C)[C@@]1(O)C(=O)CO`, the Potency result in experiment [1], in experiment [2], in [3] and in experiment [4] was “inactive” in each case. The compound was called inactive in [5], in [6], in experiment [7], in experiment [8], in experiment [9] and in experiment [10]. Moreover, the outcome in experiment [11], in experiment [12], in experiment [13], in experiment [14], in experiment [15] and in experiment [16] was inactive. The call in experiment [17] was inactive. Further, the Potency in experiment [18] was 15.1 nM [inconclusive] (active).

As for `CN(C)[C@@H]1C(=O)C(C(=O)NCN2CCCC2)=C(O)[C@@]2(O)C(=O)C3=C(O)c4c(O)cccc4[C@@](C)(O)C3C[C@@H]12` (some centres undefined), the Potency result in [1], in [2], in [3], in [4], in experiment [19] and in [18] was “inactive” each time. Besides, the Potency entry in experiment [20] was “inactive”. Moreover, the outcome in [5], in experiment [6], in experiment [7], in experiment [8], in experiment [10] and in [11] was inactive. Besides, the call in [12], in experiment [13], in experiment [14], in experiment [15], in [16] and in experiment [17] was inactive.

With `O=S(=O)(O)c1cccc2c(S(=O)(=O)O)cccc12`, the Potency entry in [1], in experiment [2], in [3], in [4] and in experiment [18] was “inactive” throughout. The call in experiment [5], in experiment [6], in experiment [7], in [8], in experiment [9] and in [10] was inactive. Besides, the compound was called inactive in [11], in [12], in experiment [13], in experiment [14], in experiment [15] and in experiment [16]. In [17], the compound was classed as inactive.
